# Assay results: PubChem BioAssay (NCI)
# This is part of a sample that, as a whole, favours compounds with a hit. Of some 83,000 tested, about 20% had one in any assay.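 The test compound was applied at a single concentration to cells in 96-well plates for 48 hours, and percent growth was recorded.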 A number with no mark means an inactive call. Activity calls are given as the source filed them. The calls were made as follows: active = growth percent below 10; inactive = the rest.
# Assays:
# Assay in all cases: NCI-60 one-dose screen, 48 h (100 = growth as untreated, 0 = no growth, -100 = all killed)
# Settings in all cases: 10 µM unless noted
# [1] = system: NCI-H23 lung
# [2] = system: NCI-H226 lung
# [3] = system: NCI-H322M lung
# [4] = system: HOP-62 NSCLC
# [5] = system: NCI-H460 lung
# [6] = system: HOP-92 NSCLC
# [7] = system: NCI-H522 lung
# [8] = system: A549/ATCC NSCLC
# [9] = system: 786-0 renal
# [10] = system: COLO 205 colon
Structure (SMILES),growth [1],growth [2],growth [3],growth [4],growth [5],growth [6],growth [7],growth [8],growth [9],growth [10]
CC1=CC(=O)CC(C)(C)[C@@]1(O)/C=C/[C@@H](C)O,89.7%,80.8%,103%,107%,112%,97%,92.7%,87.7%,102%,110%
COc1c(C2CC(=O)Nc3c2cnn3Cc2ccco2)cc2c(c1OC)OCO2 (stereo not given),29.9%,44.7%,55.4%,12.2%,2.88% (active),48.9%,-2.1% (active),27.6%,35.4%,-49.1% (active)
CC(=O)O[C@H]1CC[C@]2(C)[C@H]3CC[C@@H]4[C@H]5[C@H](C(C)C)CC[C@]5(C(=O)OCC(CO)(CO)N=C(N)N)CC[C@@]4(C)[C@]3(C)CC[C@H]2C1(C)C,77.7%,91.4%,70.2%,86.1%,-32.4% (active),32%,-69.6% (active),54.6%,74.3%,-89.9% (active)
O=C(NC(Cc1ccccc1)C(=O)CCl)OCc1ccccc1 (stereo not given),69.4%,54.4%,111%,87.1%,69.6%,73%,6.56% (active),116%,79.8%,80.2%
Cc1ccc(-c2nc(/C=N/Nc3cc(C)nc4ccc(Cl)cc34)c(C)o2)cc1,44.5%,81.3%,-82.5% (active),74.9%,-77.2% (active),29.9%,-69.5% (active),-47.4% (active),-93.2% (active),-86% (active)
CCCCCC(=O)Oc1ccc(/C(=C(\C)c2ccccc2)c2ccc(OCCN(CC)CC)cc2)cc1,79.8%,93.3%,81%,91.7%,52.3%,52.8%,62.4%,67.7%,57.4%,15%
Cc1sc2nc3[nH]/c(=C\c4ccc(Cl)cc4)c(=O)n3c(=O)c2c1C,103%,100%,103%,110%,104%,92.7%,88.1%,94.1%,95.1%,112%
CCCCCN(CCCCC)CCC[C@@H](C)[C@H]1CC[C@H]2[C@@H]3[C@H](OCCCN)C[C@@H]4C[C@H](OCCCN)CC[C@]4(C)[C@H]3C[C@H](OCCCN)[C@]12C,49.2%,75.2%,24.6%,48.3%,45.2%,50%,28.8%,55.2%,61.1%,52.1%
C=C1C(=O)O[C@H]2[C@H]1CC/C(Cn1cc(Cn3ccc4cc(Cl)ccc43)nn1)=C\CC[C@@]1(C)O[C@@H]21,13.1%,61.4%,76.6%,75.7%,64.2%,-61.6% (active),-76% (active),48.5%,-71.4% (active),-82.3% (active)
Nc1c(C(=O)Nc2ccccc2Cl)sc2nc3c(cc12)CCCCCC3,72.4%,31%,49.2%,27%,30.8%,39.4%,58%,29%,-55.3% (active),33.8%
CCCCOc1ccc(NC(=O)n2nc(NC(C)=O)c3cc(NC(C)=O)ccc32)cc1,101%,99%,99.4%,108%,102%,93%,91.7%,102%,93.2%,121%
Cc1cccc(NC(=O)c2sc3nc4c(cc3c2N)C(=O)CCC4)c1,53.1%,56.6%,37.2%,42.9%,6.09% (active),64.5%,11.7%,31.4%,31.3%,3% (active)
NS(=O)(=O)c1ccc(Nc2nc3n[nH]c(Nc4ccccc4)c3c(=O)[nH]2)cc1,94.9%,92.5%,101%,90.8%,103%,102%,90.4%,103%,101%,96.6%
CCOC(=S)SCc1ccc(Cl)cc1,111%,101%,102%,101%,110%,49.3%,87.2%,80.4%,98%,145%
